Mtb FBA inh: Mtb FBA enzyme inhibitors, primary screen, biochemical, fluorescence, strain H37Rv | purified M. tuberculosis FBA, fluorescence read-out | inhibition, % at 1 µM | 360,000 compounds, 2.3% hits;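 also: 0% = vehicle and 100% = reference inhibitor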
Mtb betalactam: beta-lactam sensitization of Mtb H37Rv, H37Rv; 330,000 compounds, 0.27% hits; AID 434955, 2010; M. tuberculosis H37Rv growth with meropenem, percent inhibition; inhibition, % at 25 µM; call rule not given here;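 also: growth measured after seven days incubation then overnight dye step; 0% = bacteria only wells and 100% = bacteria with antibiotic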
GDH-TPI counter-1: GDH-TPI coupling enzyme inhibitors, primary screen, artefact control for M. tuberculosis FBA inhibitor project, biochemical, absorbance, full deck; GDH-TPI coupled enzyme counterscreen, NADH absorbance; inhibition, % at 4.8 µM; 360,000 compounds, 1.2% hits; AID 588335, 2011; in the data active = inhibition above about 30%;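 also: 0% = DMSO wells and 100% = wells lacking the enzyme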
Mtb hypoxia rep: PubChem AID 1159583; fluorescence inhibition, % (concentration not given with the values); 300,000 compounds, 0.1% hits; M. tuberculosis hypoxia-regulated fluorescent reporter, fluorescence; in the data active = fluorescence inhibition mostly above about 23%, no sharp cut-off; inactive = mostly below about 17%
DUSP3 inh: VHR1 phosphatase inhibitors, primary screen, biochemical, absorbance, uHTS. Dual specificity protein phosphatase 3 (Homo sapiens), P51452. recombinant VHR phosphatase, pNPP absorbance. inhibition, % at 13.3 µM. 290,000 compounds, 0.52% hits. AID 1654, 2009; in the data active = inhibition above about 50%
Target sequence (P51452 whole entry, looked up): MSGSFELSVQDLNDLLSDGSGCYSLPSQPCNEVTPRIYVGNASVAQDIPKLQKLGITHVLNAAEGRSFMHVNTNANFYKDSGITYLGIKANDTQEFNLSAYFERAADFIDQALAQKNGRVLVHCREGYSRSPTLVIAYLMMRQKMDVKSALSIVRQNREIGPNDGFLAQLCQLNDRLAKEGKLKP
Mtb FBA confirm: M. tuberculosis aldolase blockers, biochemical, fluorescence, strain H37Rv, confirmation. 5,600 compounds, 78% hits. inhibition, % at 1 µM. shares compounds with Mtb FBA inh. purified M. tuberculosis FBA, fluorescence read-out;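 also: 0% = vehicle wells and 100% = reference inhibitor wells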
GDH-TPI counter-2: GDH-TPI coupling enzyme inhibitors, artefact control for M. tuberculosis FBA inhibitor project, biochemical, fluorescence, high throughput. shares compounds with Mtb FBA inh. GDH-TPI coupled enzyme counterscreen. inhibition, % at 1 µM. 5,600 compounds, 81% hits. AID 652141, 2013; in the data active = inhibition above about 10%
* = called active by the depositor; x = no result shown; + = active, no number. An excerpt weighted towards active compounds, which were near 3.6% of everything screened. Rule as the data show it, unless noted: active = inhibition above about 27%; inactive = the rest.

SMILES	Mtb FBA inh	Mtb betalactam	GDH-TPI counter-1	Mtb hypoxia rep	DUSP3 inh	Mtb FBA confirm	GDH-TPI counter-2
CCN(C(=S)Nc1cc(S(=O)(=O)N2CCOCC2)ccc1Cl)c1cccc2ccccc12	48.2*	1.1	-1.1	-6.0	13.4	82.1*	56.2*
Cc1ccc(-c2cc3ccccc3nc2N)cc1	46.0*	14.1	-3.8	-19.6	34.2	88.4*	80.0*
COc1ccc(-c2cc(C(F)F)n3ncc(C(=O)N4CCN(C(=O)c5ccco5)CC4)c3n2)cc1	25.4	-2.7	21.6	-9.1	2.4	x	x
Cc1cc(OCC(=O)NCc2ccncc2)c2c(C)cc(=O)oc2c1	79.0*	-2.8	17.3	-1.2	29.8	39.5*	39.1*
CCCc1nc2ccc(C)cn2c1Cc1cccc(Cl)c1	27.2*	x	x	x	x	+	167.8*
CCN1CCSc2ccc(C(=O)NCc3ccccc3Br)cc21	59.2*	-6.2	14.8	4.2	44.9	0.8	-1.9
O=C(CNC(=O)c1cccs1)NN=Cc1ccc(Cl)cc1	x	x	x	3.7	x	x	x
COc1ccc(S(=O)(=O)NCCc2cn3nc(C)c(C)nc3n2)cc1	59.2*	-5.4	0.9	-8.3	-2.2	-4.1	-3.2
Cc1cc2ncc(-c3cccs3)nc2cc1C	73.3*	27.3	8.1	15.1	6.1	67.6*	58.1*
O=C(CON=C1CCCc2nonc21)Nc1ccccc1Cl	x	x	x	9.4	x	x	x
CC(C)C1C=C(C(=O)O)OC(OCc2ccc(CO)cc2)C1 (stereo not given)	x	x	x	9.2	x	x	x
c1ccc2c(NCC3CCCO3)nc(N3CCOCC3)nc2c1 (stereo not given)	64.4*	-6.0	13.9	14.0	39.3	175.7*	132.2*
CCCCCn1c(N)c(C(=O)NCc2cccs2)c2nc3ccccc3nc21	x	-12.3	x	-1.6	17.4	x	x
CCOP(=O)(OCC)c1nc(-c2ccc(Cl)cc2)oc1NCc1ccccc1	78.9*	-2.0	13.6	-11.3	9.8	79.6*	101.5*
Cc1ccc(C(=O)c2ccc(C)cc2)cc1	-0.1	-3.9	3.1	5.0	16.9	x	x
CC1(C)Cc2nc(N3CCOCC3)c(C#N)cc2CO1	48.6*	1.1	-3.4	6.0	-18.0	36.8*	35.2*
Cc1cccc(C(=O)NN=Cc2ccc(OCC(=O)N3CCCCC3)cc2)c1	x	x	x	11.8	x	x	x
O=C(Cn1ccc(C(F)(F)F)n1)NN=Cc1ccc2c(c1)OCO2	x	x	x	4.2	x	x	x
CC(C)=CC(=O)O[C@@H]1Cc2cc3ccc(=O)oc3cc2OC1(C)C	34.1*	3.1	18.7	0.7	x	+	+
CCOc1ccc2nc(NCCNC(=O)C(C)C)c(C)cc2c1	35.3*	-1.9	22.4	x	1.9	85.8*	65.9*
C=CCNC(=S)NN=Cc1ccc(-c2ccc(Cl)cc2Cl)o1	x	x	x	16.3	x	x	x
COC(=O)CNC(=O)COC(=O)c1ccc(OC)c([N+](=O)[O-])c1	-1.3	10.9	8.3	5.5	-12.5	x	x
O=C1Nc2ccccc2C1=NN=Cc1cccc(O)c1	x	x	x	-2.5	x	x	x
COc1ccc(C=NNC(=O)c2cccc(NC(=O)c3ccc(F)cc3)c2)c(C(=O)O)c1OC	x	x	x	-8.3	x	x	x
Cc1ccc(-c2cc(C(=O)NCc3ccccn3)c3ccccc3n2)cc1	28.0*	-3.8	20.4	2.7	1.8	122.9*	115.8*
CNc1ccccc1C(=O)OCC(=O)N1CCN(c2ccc(OC)cc2)CC1	72.8*	2.4	5.2	x	8.6	0.1	-5.2
Cc1ccc(-n2ncc3c2CCCC3NC(=O)CCc2c(C)noc2C)cc1C (stereo not given)	36.0*	-10.4	-0.7	-7.4	-2.7	+	+
C=C(C)Cc1c(C)c(C#N)c2nc3ccccc3n2c1NCCCN(C)C	5.4	-3.6	2.3	3.4	5.4	x	x
FC(F)(F)c1cc(-c2ccccc2)nc2ncnn12	34.0*	2.3	0.6	1.2	35.2	0.4	-3.0

Assay outcomes from PubChem.
